Laboratory results published in PubChem BioAssay AID1159580 (chemical genetic matrix, 2015).
“And” between values parts separate entries of the source, which are not always exact repeats. Equal entries are not always repeated. Among all 5,500 compounds or so, about 2,000 (36%) were called active. Not shown: some 18% with an inconclusive outcome. Rule as the data show it: active = normalized growth mostly below about 0.91 (no sharp cut-off); inconclusive = no clear call, values can overlap the other calls; inactive = mostly above about 0.92. Some of the results follow.

Test: chemical genetic growth profiling, strain panel (AID 1159580);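 also: tested at 20 µM; growth read once vehicle control cultures reached saturation at 30 °C; 1 = growth at the plate median or of vehicle wells; lower values mean less growth of the strain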
Conditions: S. cerevisiae deletion strains, growth OD

Measured: normalized growth

Cc1cc(O)c(C=O)c2c1C(=O)Oc1c(COC(=O)/C=C/C(=O)O)c(O)c(C(=O)O)c(C)c1O2
active: locus YAL026C, strain drs2, stronger effect = lower value 0.841 | locus YBR231C, strain swc5, stronger effect = lower value 0.885 | locus YCL061C, strain MRC1, stronger effect = lower value 0.912 | locus YDR069C, strain doa4, stronger effect = lower value 0.883 | locus YDR162C, strain NBP2, stronger effect = lower value 0.808 | locus YDR334W, strain swr1, stronger effect = lower value 0.891 | locus YER015W, strain faa2, stronger effect = lower value 0.874 | locus YER111C, strain swi4, stronger effect = lower value 0.906 | locus YFR010W, strain ubp6, stronger effect = lower value 0.873 | locus YGL173C, strain kem1, stronger effect = lower value 0.856 | locus YGL253W, strain hxk2, stronger effect = lower value 0.787 | locus YGR229C, strain SMI1, stronger effect = lower value 0.734 | locus YHR027C, strain rpn1, stronger effect = lower value 0.761 | locus YHR142W, strain chs7, stronger effect = lower value 0.852
inactive: locus YAL021C, strain ccr4, stronger effect = lower value 0.915 | locus YAL030W, strain snc1, stronger effect = lower value 0.96 | locus YBL061C, strain skt5, stronger effect = lower value 0.96 | locus YBR009C, strain hhf1, stronger effect = lower value 0.937 | locus YBR021W, strain FUR4, stronger effect = lower value 1.06 | locus YBR023C, strain chs3, stronger effect = lower value 0.967 | locus YBR171W, strain sec66, stronger effect = lower value 0.983 | locus YBR229C, strain ROT2, stronger effect = lower value 0.988 | locus YBR279W, strain paf1, stronger effect = lower value 0.933 | locus YCL011C, strain gbp2, stronger effect = lower value 0.974 | locus YCL016C, strain dcc1, stronger effect = lower value 0.992 | locus YCL029C, strain bik1, stronger effect = lower value 0.98 | locus YCL069W, strain vba3, stronger effect = lower value 0.973 | locus YCR088W, strain abp1, stronger effect = lower value 1.02 | locus YDL005C, strain med2, stronger effect = lower value 1.02 | locus YDL035C, strain GPR1, stronger effect = lower value 0.929 | locus YDL040C, strain nat1, stronger effect = lower value 1 | locus YDL074C, strain BRE1, stronger effect = lower value 0.936 | locus YDL101C, strain DUN1, stronger effect = lower value 0.959 | locus YDL185W, strain tfp1, stronger effect = lower value 0.919 | locus YDL192W, strain arf1, stronger effect = lower value 0.95 | locus YDR001C, strain nth1, stronger effect = lower value 0.998 | locus YDR101C, strain arx1, stronger effect = lower value 0.977 | locus YDR137W, strain rgp1, stronger effect = lower value 1.04 | locus YDR150W, strain NUM1, stronger effect = lower value 0.951 | locus YDR159W, strain sac3, stronger effect = lower value 0.981 | locus YDR195W, strain ref2 1.1 | locus YDR297W, strain sur2, stronger effect = lower value 0.957 | locus YDR318W, strain mcm21, stronger effect = lower value 0.991 | locus YDR335W, strain msn5, stronger effect = lower value 0.943 | locus YDR388W, stronger effect = lower value 0.992 | locus YDR392W, strain spt3, stronger effect = lower value 0.813 | locus YDR502C, strain sam2, stronger effect = lower value 0.96 | locus YEL003W, strain gim4, stronger effect = lower value 0.977 | locus YEL037C, strain rad23, stronger effect = lower value 0.939 | locus YEL061C, strain CIN8 (second series), stronger effect = lower value 0.993 | locus YEL061C, strain CIN8, stronger effect = lower value 0.97 | locus YER016W, strain bim1, stronger effect = lower value 1.03 | locus YER110C, stronger effect = lower value 0.981 | locus YER155C, strain BEM2 (second series), stronger effect = lower value 1.01 | locus YER155C, strain BEM2, stronger effect = lower value 1 | locus YER167W, strain BCK2, stronger effect = lower value 1.01 | locus YGL078C, strain dbp3, stronger effect = lower value 0.969 | locus YGL086W, strain mad1, stronger effect = lower value 0.971 | locus YGL167C, strain pmr1, stronger effect = lower value 0.993 | locus YGL227W, strain vid30, stronger effect = lower value 1.02 | locus YGL240W, strain doc1, stronger effect = lower value 1.06 | locus YGL248W, strain PDE1, stronger effect = lower value 0.947 | locus YGR135W, strain pre9, stronger effect = lower value 0.958 | locus YGR252W, strain gcn5, stronger effect = lower value 1.12 | locus YHR013C, strain ard1, stronger effect = lower value 0.877 | locus YHR030C, strain SLT2, stronger effect = lower value 0.973 and 0.971 | locus YHR079C, strain IRE1 (second series), stronger effect = lower value 0.994 | locus YHR079C, strain IRE1, stronger effect = lower value 0.985 | locus YHR094C, strain hxt1, stronger effect = lower value 0.994 | locus YHR129C, strain ARP1, stronger effect = lower value 0.937 | locus YHR200W, strain rpn10, stronger effect = lower value 0.976 | locus YIL066C, strain RNR3, stronger effect = lower value 0.896 | locus YIL073C, strain SPO22, stronger effect = lower value 0.898 | locus YIL125W, strain kgd1, stronger effect = lower value 0.969 | locus YIR030C, strain dcg1, stronger effect = lower value 0.993 | locus YJL092W, strain hpr5, stronger effect = lower value 0.952 | locus YJL095W, strain BCK1 (second series), stronger effect = lower value 0.961 | locus YJL095W, strain BCK1, stronger effect = lower value 0.904 and 0.959 | locus YJL115W, strain asf1, stronger effect = lower value 1 | locus YJL129C, strain trk1, stronger effect = lower value 1.08 | locus YJL134W, strain LCB3, stronger effect = lower value 0.978 | locus YJL154C, strain vps35, stronger effect = lower value 0.992 | locus YJL164C, strain tpk1, stronger effect = lower value 0.935 | locus YJL166W, strain qcr8, stronger effect = lower value 0.947 | locus YJL168C, strain set2, stronger effect = lower value 0.974 | locus YJL187C, strain SWE1 (second series), stronger effect = lower value 0.879
